Sampled rows, rich in hits. Any-hit rate of the full collection: about 9.3%.
ELG1 genotox – inducers of genotoxicity in HEK293T ELG1-luciferase cells | HEK293T ELG1-luciferase reporter, luminescence, 16 h | Potency, µM (titrated, usually from 46 µM), inactives show top-dose activity change, positive = activation, most hits filed as activators | 330,000 tested, 1.3% active; further: % of control where 0% means no effect; nearly all actives have a fitted effect of over 60% in size
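HEK293T cells expressing luciferase-tagged ELG1 were exposed to compound or DMSO vehicle for 16 hr at 37 °C and 5% CO2. Luciferase activity was then measured with ONE-Glo after 30 min at room temperature.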
SMN2 splice up – enhancers of SMN2 splice variant expression. HEK293 SMN2-luciferase splicing reporter, luminescence, 30-36 h. 210,000 tested, 2.8% active. Potency, µM (top dose mostly 46.1 µM), inactives show at the top dose activity change, positive = activation, usual class: activators. AID 1458; further: % of control where 0% means no effect; nearly all actives have a fitted effect of over 55% in size
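HEK293 cells carry an SMN2 minigene-luciferase reporter in which exon 7 inclusion puts luciferase in frame. Cells were seeded at 2000 cells/well, attached for 10-12 hours, then exposed to compounds for 30-36 hours at 37C before ONE-Glo luminescence.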
ELG1 DNA repair – ELG1-dependent DNA repair inhibition. AID 504467. 330,000 tested, 2.3% active. HEK293T ELG1-luciferase reporter, luminescence, 16 h; DNA damage induced by 5-fluorouridine. Potency, µM (top dose mostly 46.1 µM), for inactives: at the top dose activity change, negative = inhibition, hits mostly inhibitors; further: on the % scale 0 is the no-effect control and ±100 the full control effect; nearly all actives have a fitted effect of over 55% in size
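Reporter activity after DNA damage by 5-fluorouridine is monitored. Compound-treated cells incubate 16 hr at 37 °C, then ONE-Glo is added for 30 min before luminescence reading.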
FLuc counter – counter-screen for miR-21 project: firefly luciferase inhibitors or activators. Potency, µM (series often up to 57.5 µM), for the others: at the top dose activity change, negative = inhibition, actives largely listed as inhibitors. AID 588342. purified FLuc, Km substrates, luminescence inhibition. 360,000 tested, 6.9% active. P08659;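 further: plate controls were vehicle for no effect and reference inhibitor for full effect; nearly all actives have a fitted effect of over 55% in size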
Target sequence (P08659 whole entry, looked up): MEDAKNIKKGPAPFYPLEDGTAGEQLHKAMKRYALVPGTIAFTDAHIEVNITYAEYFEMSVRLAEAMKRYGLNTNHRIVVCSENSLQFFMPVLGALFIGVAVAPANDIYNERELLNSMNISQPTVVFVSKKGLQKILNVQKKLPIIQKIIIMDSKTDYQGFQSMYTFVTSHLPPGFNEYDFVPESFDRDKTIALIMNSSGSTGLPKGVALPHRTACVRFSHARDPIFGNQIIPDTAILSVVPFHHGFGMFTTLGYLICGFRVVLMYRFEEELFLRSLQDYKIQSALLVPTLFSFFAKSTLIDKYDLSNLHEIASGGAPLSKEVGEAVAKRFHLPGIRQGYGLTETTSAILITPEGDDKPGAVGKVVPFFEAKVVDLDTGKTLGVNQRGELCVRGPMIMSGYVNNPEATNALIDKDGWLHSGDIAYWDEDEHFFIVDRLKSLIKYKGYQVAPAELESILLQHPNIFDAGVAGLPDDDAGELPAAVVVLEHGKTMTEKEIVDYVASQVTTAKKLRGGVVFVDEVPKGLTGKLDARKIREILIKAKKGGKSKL
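Biochemical qHTS of compounds, final roughly 60 µM downward over six points, against 10 nM purified firefly luciferase using Km concentrations of substrates (10 uM D-luciferin, 10 uM ATP) in Tris acetate pH 7.5 buffer; luminescence output.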
NPC1 promoter act – activates the NPC1 promoter; Huh7 NPC1 promoter luciferase reporter, 24 h; AID 485313; Potency, µM (series often up to 9.22 µM), without a hit: top-dose activation, usual class: activators; 320,000 tested, 2.4% active; further: % of control where 0% means no effect; nearly all actives have a fitted effect of over 60% in size
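NPC1 promoter–luciferase Huh7 cells; 24 h compound; luminescence.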
Rab9 prom act – activates the Rab9 promoter | Huh7 Rab9 promoter-luciferase reporter, luminescence, 24 h | AID 485297 | Potency, µM (series often up to 9.22 µM), for the others: top-dose activation, negative = inhibition, actives largely listed as activators | 320,000 tested, 2.8% active; further: % of control where 0% means no effect; nearly all actives have a fitted effect of over 60% in size
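Luminescence from Amplite-detected luciferase (10 minutes, ambient) reports Rab9 promoter activation. Before that, stable Rab9-luciferase Huh7 cells (1500/well, reduced-serum OP-MEM I plus 10% FBS) were exposed to compound for 24 hours at 37C.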
* marks the source's active call; other numbers are inactive results; ? = inconclusive; / = not tested or not shown; [ ] = dose if it differs, or a comment. The call rests on the fitted dose curve; in most records, active means well fitted curve in the direction sought with a large enough effect; inconclusive means small, poorly fitted or top-dose-only effect, or another doubt; inactive means no such curve, though single readings can be large; an effect the other way counts as inactive or inconclusive. Potency means the concentration at half of the fitted maximal effect.

SMILES	ELG1 genotox	SMN2 splice up	ELG1 DNA repair	FLuc counter	NPC1 promoter act	Rab9 prom act
COc1ccc(C2OC3=C(Nc4cc(C)c(C)cc4N3)C2=O)cc1 (configuration not stated)	?	/	?	?	3.5µM*	2.8µM*
COC(=O)c1c(C)[nH]c(C(=O)/C=C/c2ccccc2)c1C	12µM*	2.2µM*	?	0.48µM*	2.2µM*	1.4µM*
CCC(=O)c1ccc(OC(C)C(=O)NC2(C#N)CCCCC2)cc1 (configuration not stated)	0%	18%	7%	1%	-2%	-2%
O=C(O)c1c[nH]c2ccc(F)cc2c1=O	0%	14%	7%	4%	-5%	1%
CN(C)S(=O)(=O)N1CCc2ccc(NC(=O)c3ccccc3Cl)cc2C1	4%	/	13%	11µM*	15%	17%
Cc1ccc(C)c(Cn2nnc3c(=O)[nH]c(C(=O)NCc4ccco4)nc32)c1	3%	-7%	-7%	-2%	10%	0%
Cc1cc(/C=C(\C#N)C(=O)NC2CCCCCC2)c(C)[nH]1	10%	30%	?	?	24%	23%
c1ccc2nc3c(nc2c1)[nH]c1ccccc13	9.2µM*	11µM*	?	3.8µM*	3.2µM*	0.89µM*
CN(C)N1C(=O)CC(N2CCCCC2)C1=O (configuration not stated)	2%	8%	3%	1%	-9%	-3%
Fc1ccc2[nH]c3c(N4CCc5ccccc5C4)ncnc3c2c1	-5%	/	1.3µM*	-6%	-25%	-31%
CCOC(=O)c1ccoc1CSCc1ccc(C(=O)OC)o1	21µM*	13%	0%	5%	-1%	17%
O=C(c1cc(-c2ccccc2O)on1)N1CCCCC1	/	20µM*	/	8.5µM*	/	/
c1ccc2[nH]c(N3CCOCC3)nc2c1	3%	3%	20%	2%	7%	7%
Cc1cccc(OCc2nnc(-c3ccc(F)cc3)o2)c1	10%	/	?	17µM*	7%	15%
CCOC(=O)/C(C#N)=C/Nc1ccccc1OC	?	?	?	6.7µM*	3.2µM*	2.2µM*
CC1=NN(c2ccc(Br)cc2)C(=O)/C1=C/c1cccs1	-3%	-22%	?	7.6µM*	25%	28%
N/C(Cc1ccc([N+](=O)[O-])cc1)=N\OC(=O)c1ccco1	0%	/	-11%	-3%	-1%	-3%
Cc1cccc(OCC(=O)O/N=C(\N)c2ccncc2)c1	23%	/	?	-7%	5%	-2%
CC(C)(C)c1ccc(/C=N/Nc2ccc(C(=O)O)cc2)cc1	?	-91%[1.84 µM]	?	0.19µM*	-19%	-16%
Cc1ccc(C)c(NS(=O)(=O)c2ccc3[nH]c(=O)oc3c2)c1	-6%	-27%	11%	0%	1%	-5%
Fc1ccccc1COc1ccc2ccccc2c1CNc1nn[nH]n1	0%	7%	?	-16%	-9%	-7%
COC1(C(F)(F)F)NC(=O)N(c2ccc(F)cc2)C1=O (configuration not stated)	/	0%	/	1%	/	/
COc1ccc(CNC(=O)Nc2ccc(C)cc2C)cc1	3%	13%	?	-3%	5%	-2%
Cc1cc(C(=O)O)ccc1N=Cc1c(O)ccc2ccccc12	1%	/	16%	0.76µM*	10%	-4%
COc1ccc(C)cc1NC(=O)c1cc2ccccn2n1	/	/	/	21µM*	/	/
CCOc1ccc(-c2cn3ccccc3n2)cc1[N+](=O)[O-]	?	7.9µM*	?	2.7µM*	3.5µM*	2.2µM*

Screens (PubChem)
